Screening data (PubChem)
POLK inh = qHTS for Inhibitors of Polymerase Kappa. DNA polymerase kappa (Homo sapiens), Q9UBT6. purified Pol kappa, fluorescent DNA synthesis assay, 10 min. Potency, µM (highest dose often 107 µM), without a hit: top-dose activity, negative = inhibition, hits mostly inhibitors. actives 0.53% (n = 400,000). AID 588579, 2011; further: on the % scale 0 is the no-effect control and ±100 the full control effect
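50 nM final substrate added after 15 min RT preincubation of 10 nM Pol kappa with compound; fluorescence read at 0 and 10 min.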
Pol eta inh = qHTS for Inhibitors of Polymerase Eta. recombinant Pol eta, fluorescent DNA replication assay. actives 1.2% (n = 390,000). Potency, µM (titrated, usually from 114 µM), for the others: top-dose activity change, negative = inhibition, hits mostly inhibitors. DNA polymerase eta (Homo sapiens), Q9Y253; further: on the % scale 0 is the no-effect control and ±100 the full control effect
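Pol eta (10 nM) was preincubated with compounds for 15 min at room temperature, after which fluorescent replication substrate (50 nM final) was added to start the reaction. Fluorescence was read kinetically at 0 and 10 min.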
FEN1 inhibitor = qHTS Assay for the Inhibitors of Human Flap endonuclease 1 (FEN1); AID 588795, 2011; actives 0.35% (n = 390,000); Potency, µM (top dose mostly 114 µM), inactives show at the top dose activity change, negative = inhibition, actives largely listed as inhibitors; Recombinant FEN1 flap cleavage, fluorescence, 15 min; further: on the % scale 0 is the no-effect control and ±100 the full control effect; nearly all actives have a fitted effect of over 65% in size
Target sequence (P39748 whole entry, looked up): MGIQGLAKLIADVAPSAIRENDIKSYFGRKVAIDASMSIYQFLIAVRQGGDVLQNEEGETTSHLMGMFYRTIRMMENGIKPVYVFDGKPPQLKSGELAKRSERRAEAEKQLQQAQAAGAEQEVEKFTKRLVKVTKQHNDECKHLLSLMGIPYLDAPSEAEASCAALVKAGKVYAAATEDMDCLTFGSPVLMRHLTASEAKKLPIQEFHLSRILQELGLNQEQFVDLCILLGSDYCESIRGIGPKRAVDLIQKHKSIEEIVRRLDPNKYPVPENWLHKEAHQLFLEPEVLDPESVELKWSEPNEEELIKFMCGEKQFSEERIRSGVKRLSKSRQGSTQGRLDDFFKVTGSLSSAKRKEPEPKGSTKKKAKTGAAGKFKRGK
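FEN1 at 10 nM, compound pretreatment for 15 min (room temperature), 50 nM final substrate to initiate; endpoint reads at 0 and 15 min; DMSO-only plates used as vehicle background.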
POLI inh = qHTS for Inhibitors of Polymerase Iota; DNA polymerase iota (Homo sapiens), Q9UNA4; Pol iota fluorescent replication assay, 10 min; Potency, µM (highest dose often 115 µM), for the others: top-dose activity, negative = inhibition, actives largely listed as inhibitors; actives 1% (n = 390,000); AID 588590, 2011
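Fluorescent replication assay read twice, at 0 min and 10 min after adding 50 nM (final) substrate. Enzyme (10 nM) and compounds were first incubated 15 min at room temperature; enzyme-free buffer wells were negative controls.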
WRN inhibitor = qHTS for Inhibitors of WRN Helicase | actives 0.46% (n = 360,000) | Potency, µM (series often up to 114 µM), for the others: at the highest dose activity change, negative = inhibition, hits mostly inhibitors | WRN helicase unwinding, fluorescent forked duplex, kinetic | Bifunctional 3'-5' exonuclease/ATP-dependent helicase WRN (Homo sapiens), Q14191; further: on the % scale 0 is the no-effect control and ±100 the full control effect; nearly all actives have a fitted effect of over 55% in size
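Fluorescence dequenching readout, ex 525 nm/em 598 nm, kinetic mode: forked duplex DNA (100 nM final) with adjacent fluorophore and quencher unwound by WRN (20 nM final) with 2 mM ATP. Compound preincubation 15 min, room temperature.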
POLB inh = qHTS Assay for Inhibitors of DNA Polymerase Beta. P06746. Pol beta primer extension/strand displacement, fluorescence kinetic. Potency, µM (doses to about 114 µM), for the others: top-dose activity change, negative = inhibition, most hits filed as inhibitors. actives 1.3% (n = 340,000); further: on the % scale 0 is the no-effect control and ±100 the full control effect
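Enzyme-only controls used 10 nM Pol beta; buffer lacking enzyme served as negative control. Compound preincubated 15 min, then 50 nM substrate added; 0 and 10 min reads at room temperature.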
An asterisk follows results filed as active; ? = inconclusive; · = not tested or not shown; ! = not active in a repeat; [ ] = remark or other dose. Rows were chosen to be rich in hits. Some 2.4% of all compounds tested hit in one or more screens of this group. The call rests on the fitted dose curve; in most records, active means well fitted curve in the direction sought with a large enough effect; inconclusive means small, poorly fitted or top-dose-only effect, or another doubt; inactive means no such curve, though single readings can be large; an effect the other way counts as inactive or inconclusive. Potency means the concentration at half of the fitted maximal effect.

SMILES | POLK inh | Pol eta inh | FEN1 inhibitor | POLI inh | WRN inhibitor | POLB inh
Cc1nnc2ccc(-c3ccc(NS(=O)(=O)c4ccccc4[N+](=O)[O-])cc3)nn12 | ? | 40µM* | -31% | ? | -15%[11.6 µM] | ·
Cc1cc(NC(=O)Cn2c(=O)oc3cc(S(=O)(=O)N4CCCC4)ccc32)ccc1Br | 2%[60.1 µM] | -20% | -3% | -3% | · | 13µM*
O=C(Nc1ncnc2sc3c(c12)CCCCC3)c1ccco1 | -8% | 22µM* | 4% | -4% | 2% | 7%
O=S(=O)(c1cccnc1)N1CCN(c2nc(-c3cccs3)nc3ccccc23)CC1 | -9% | · | 0% | ? | · | ·
Fc1ccccc1-c1nnc2n1N=C(c1ccc(OC(F)F)c(OCC3CC3)c1)CS2 | -7% | 5% | -9% | 19% | · | ·
O=C(Nc1ccc(F)c(Cl)c1)c1cc(S(=O)(=O)N2CCCc3ccccc32)ccc1F | -18%[60.1 µM] | -15% | -3% | 16% | · | 6%
CCn1c(SCC(=O)N/N=C/c2ccc(C)o2)nnc1-c1ccccc1 | 2% | -8% | -6% | 56% | 4% | -1%
COc1ccccc1-n1c(=O)n(C)c2c(C(N)=O)nc(-c3cc(OC)c(OC)c(OC)c3)nc21 | -14%[60.1 µM] | -5% | 4% | 5% | · | 0%
Cc1ccc2cc(C#N)c(SCC(=O)NCc3ccco3)nc2c1 | -43% | ? | 2% | ? | -20% | 22µM*
COc1ccc(CCNC(=O)c2nc(SCc3ccccc3F)ncc2Cl)cc1OC | -12% | -2% | -7% | ? | · | ?
Cn1cc(-c2cc3n(n2)CCC(=O)N3CCCC(=O)NCc2ccc(Cl)cc2)c2ccccc21 | 3%[60.1 µM] | -1% | -12% | -22% | · | 17%
Cc1ccc(C)c(NC(=O)CSc2nc(-c3ccccc3)c(C#N)c(=O)[nH]2)c1 | -7% | -2% | 9% | ? | · | 56µM*
C=C1C=C(C(F)F)n2ncc(C(=O)NCc3ccccc3OC)c2N1 | 12% | · | 6% | 8% | · | ·
C#CCOCCOCCOCCNc1nc(N2CCN(C(=O)Cn3cc(CCCCN)nn3)CC2)nc(N2CCN(C(=O)[C@H](C)n3cc(CCC(=O)O)nn3)CC2)n1 | 16% | -10% | 6% | 19% | 3% | ·
CC[C@H](C)C1NC(=O)[C@H](CC(=O)O)NC(=O)c2cc([N+](=O)[O-])cc(I)c2NCCC(C(N)=O)NC1=O (some centres not stated) | 79µM* | 25µM* | -4% | ? | -16%[57.1 µM] | 1%
O=C(COC(=O)c1ccc(S(=O)(=O)NCc2ccco2)cc1)NCc1ccccc1 | ? | -14% | 0% | ? | -9% | ·
O=C(O)c1cccc(Nc2c3ccccc3nc3ccccc23)c1 | -21% | -16% | -21% | 36% | -8% | 1%
CN(C)c1ccc(C2=Cc3ccccc3C2)cc1 | ? | · | -8% | ? | · | ·
CC(C)c1ccc(Nc2c(-c3ccc(N(C)C)cc3)nc3cnccn23)cc1 | -3% | -17% | -16% | 4% | · | 11%
COC(=O)c1c(C)sc(-c2c(-c3ccc4c(c3)OCCO4)[nH]c3c2c(=O)n(C)c(=O)n3C)c1O | -17% | · | -6% | 6% | · | 1%
COc1ccc(-c2csc(NC(=O)CSc3nc4ccccc4c(=O)[nH]3)n2)cc1 | ? | ? | -18% | 35µM* | -10%[11.6 µM] | -29%
CCOC(=O)c1c(N)n(C2CC(C)(C)NC(C)(C)C2)c2nc3ccccc3nc12 | -8% | -6% | -21% | ? | 21% | 28µM*
Cc1cccc(C)c1OCc1cn(CC(=O)c2ccc(O)cc2)nn1 | -2% | 0% | -11% | 7.9µM* | -10% | ·
Cc1cccc(OCC(=O)Nc2cc(NC(=O)COc3cccc(C)c3C)cc(C(=O)O)c2)c1C | 7% | ? | -32% | -10% | -3% | 10µM*
